Screening results (PubChem BioAssay)
Compounds with a hit are over-represented: about 4% of the library has one in this group of screens.
RecA splice inh = blocks M. tuberculosis RecA intein splicing. P9WHJ3. cell-free RecA intein splicing, fluorescence. inhibition, % (no concentration beside the values). 0.75% of 290,000 active. AID 2221; in the data active = inhibition above about 30%; inconclusive = no clear call, values can overlap the other calls;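 note: 0% = vehicle wells and 100% = reference inhibitor control wells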
Target sequence (P9WHJ3 whole entry, looked up, canonical isoform): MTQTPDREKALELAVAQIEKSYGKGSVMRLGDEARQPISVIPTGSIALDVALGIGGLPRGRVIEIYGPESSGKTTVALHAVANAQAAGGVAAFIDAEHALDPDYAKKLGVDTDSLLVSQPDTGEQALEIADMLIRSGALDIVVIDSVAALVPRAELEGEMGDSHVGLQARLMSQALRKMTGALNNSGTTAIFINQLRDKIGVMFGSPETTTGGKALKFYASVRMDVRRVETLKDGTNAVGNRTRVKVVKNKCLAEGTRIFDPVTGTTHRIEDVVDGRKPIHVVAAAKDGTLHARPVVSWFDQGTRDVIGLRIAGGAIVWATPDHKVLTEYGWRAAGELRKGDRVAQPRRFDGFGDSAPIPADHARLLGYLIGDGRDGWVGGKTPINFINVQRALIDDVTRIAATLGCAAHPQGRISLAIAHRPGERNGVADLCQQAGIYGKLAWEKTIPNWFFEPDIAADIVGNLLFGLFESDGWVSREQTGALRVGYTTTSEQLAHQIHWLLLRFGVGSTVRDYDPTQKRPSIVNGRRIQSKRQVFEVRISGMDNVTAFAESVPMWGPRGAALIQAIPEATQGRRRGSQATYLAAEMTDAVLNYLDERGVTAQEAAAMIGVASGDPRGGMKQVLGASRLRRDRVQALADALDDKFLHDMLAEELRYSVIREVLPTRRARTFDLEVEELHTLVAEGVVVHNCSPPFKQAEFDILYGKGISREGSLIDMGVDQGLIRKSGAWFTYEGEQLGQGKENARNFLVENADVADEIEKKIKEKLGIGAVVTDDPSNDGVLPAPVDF
Rv3671c protease = Rv3671c (M. tuberculosis) protease inhibition; P9WHR9; inhibition, % at 5.96 µM; 0.048% of 320,000 active; AID 2606; in the data active = inhibition above about 38%;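 note: extracellular domain of Rv3671c used as enzyme; 0% = enzyme with DMSO and 100% = no enzyme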
Mtb bLac sens = beta-lactam sensitization of Mtb H37Rv | M. tuberculosis H37Rv growth with meropenem, percent inhibition | inhibition, % at 25 µM | 0.27% of 330,000 active; call rule not given here;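 note: growth measured after seven days incubation then overnight dye step; 0% = bacteria only wells and 100% = bacteria with antibiotic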
UGM FP inh = blocks M. tuberculosis UGM enzyme; P9WIQ1; purified UGM, fluorescence polarization probe displacement; inhibition, % at 10 µM; 0.06% of 320,000 active; in the data active = inhibition above about 10%, passing the limit was not always enough; inconclusive = no clear call, values can overlap the other calls
GDH-TPI counter = inhibits GDH-TPI coupling enzymes, artifact for Mtb FBA screen | GDH-TPI coupled enzyme counterscreen, NADH absorbance | inhibition, % at 4.8 µM | 1.2% of 360,000 active | AID 588335; in the data active = inhibition above about 30%;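 note: 0% = DMSO wells and 100% = wells lacking the enzyme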
Mtb FBA inh = inhibitors of M. tuberculosis fructose-bisphosphate aldolase | purified M. tuberculosis FBA, fluorescence read-out | inhibition, % at 1 µM | 2.3% of 360,000 active | AID 588726; in the data active = inhibition above about 27%;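 note: 0% = vehicle and 100% = reference inhibitor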
Active calls of the source: *; ? = inconclusive; nt = not tested or not shown; + = active, no number.

SMILES	RecA splice inh	Rv3671c protease	Mtb bLac sens	UGM FP inh	GDH-TPI counter	Mtb FBA inh
NC(=O)N/N=C/c1ccc(-c2cccc(C(F)(F)F)c2)o1	0	5	19	-1	6	-4
Cc1ccc(CN2CCC(CNC(=O)c3ccc(NC(=O)C4=CSCCO4)cc3)CC2)cc1	-5	1	8	0	4	4
Cc1cc(N)n(-c2ccc(C)c(C)c2)n1	2	1	10	0	7	2
O=C(Cc1ccccc1)c1ccc(O)cc1O	nt	nt	nt	nt	38*	3
Cc1ccc(CNc2oc(C)nc2C#N)cc1	2	8	-6	3	5	2
Cc1ccc(/C=C/C(=O)OCC(=O)NCc2cccs2)o1	nt	6	-1	-3	29	-1
Cc1ccc(-c2c(C#N)c(N)n(-c3ccccc3)c(=O)c2C#N)cc1	-2	9	-7	-1	40*	5
Cc1ccc(C)c(C(=O)COC(=O)c2cccc(N3C(=O)c4c(C)nc5ccccc5c4C3=O)c2)c1	1	0	-6	4	10	0
Cc1cccc(OCC(=O)N2CCC3(CC2)CC(=O)c2ccccc2O3)c1	-1	-2	-13	-1	8	6
O=C(c1ccc(N2CCN(C3CC(=O)N(Cc4cccs4)C3=O)CC2)cc1)c1cccnc1 (stereo unspecified)	-1	10	-2	1	33*	-5
COc1cccc(COC(=O)c2nn(-c3ccccc3)nc2N)c1	3	-4	2	5	4	-2
Nc1cc(Cl)nc(N/N=C/c2ccc([N+](=O)[O-])cc2)n1	-3	10	-4	4	33*	-4
CN(C)c1c2ccccc2nc2c(F)c(F)c(F)c(F)c12	-167	-2	2	-1	1	117*
COCCCNC(=O)CSc1nc2ccccc2c(=O)n1CCc1ccc(S(N)(=O)=O)cc1	0	-1	0	-2	0	32*
O=C(NCCc1nc2ccccc2[nH]1)/C(=C/c1ccco1)NC(=O)c1ccc(Br)o1	3	2	-2	-3	33*	-2
Cc1ccc(CNS(=O)(=O)c2c(C)nc3scc(C)n3c2=O)cc1	6	6	5	0	5	2
COc1ccc(C(=O)Nc2nnc(S(=O)(=O)N3CCC(C)CC3)s2)cc1OC	-5	-1	1	-1	46*	4
C/C(=N\Nc1c([N+](=O)[O-])c(C)nn1C)c1ccc(F)cc1F	0	6	-2	2	33*	0
Cn1cc(S(=O)(=O)NC[C@H]2O[C@@H](n3cnc4c(N)ncnc43)[C@H](O)[C@@H]2O)cn1	nt	nt	nt	nt	6	6
O=C(Nc1nc2ccccc2n1Cc1ccc(Cl)cc1)c1ccco1	-1	1	20	1	22	3
CSc1nc(N)nc2c1ncn2Cc1ccccc1	nt	nt	nt	nt	3	5
CC(=O)OC[C@H]1O[C@@H](Oc2cc(O)cc3oc(-c4ccc(O)cc4)cc(=O)c23)[C@H](O[C@@H]2O[C@@H](C)[C@H](O)[C@@H](O)[C@H]2O)[C@@H](O)[C@@H]1O	nt	-1	10	2	33*	13
COc1ccc(CNC(=O)CN(C(=O)c2csnn2)c2ccccc2F)cc1	nt	-7	2	-2	6	2
O=C(Nc1nnc(S(=O)(=O)N2CCCC2)s1)c1cccc([N+](=O)[O-])c1	-2	5	16	-1	39*	3
Nc1nonc1-n1nnc(C(=O)N/N=C/c2ccc(OCc3ccccc3)cc2)c1CNc1ccccc1	-1	-2	2	-1	9	1
SMILES	RecA splice inh	Rv3671c protease	Mtb bLac sens	UGM FP inh	GDH-TPI counter	Mtb FBA inh
O=S1(=O)C[C@H](N2CCOCC2)[C@@H](COCc2ccccc2)N1	nt	nt	nt	nt	nt	0
Cc1cc(C(=O)NNC(=O)C(C)(C)Oc2ccc(Cl)cc2)c(C)o1	nt	4	-1	-2	6	5
COc1ccc(/C=N/NC(=O)c2cccnc2)cc1COc1ccc([N+](=O)[O-])cc1	-1	-10	14	-2	15	-4
C/C(=N\N=C(/N)SC1CC(=O)N(c2cccc(Cl)c2)C1=O)c1cccs1 (stereo unspecified)	8	-32	16	-1	40*	-5
COc1ccc(CC(=O)N/N=C/c2ccc(C)s2)cc1	3	-4	-1	3	11	0
COC(=O)c1nc(C(=O)OC)c(C(=O)OC)nc1C(=O)OC	-2	8	6	0	10	6
Cc1cccc(NC(=S)N/N=C/c2cccc(O)c2)c1C	-1	7	-7	2	8	0
COc1ccc(CCNc2oc(-c3ccc(OC)c(OC)c3)nc2P(=O)(OC)OC)cc1OC	-2	12	-7	2	19	165*
Cc1ccc(C(=O)N=c2sccn2C)o1	-1	-4	2	-2	33*	-2
Cc1cc(=O)oc2cc(OCC(=O)NC3(C#N)CCCCC3)c(Cl)cc12	nt	nt	nt	nt	15	22
O=C(N/C(=C/c1ccc(Br)cc1)c1nc2ccccc2[nH]1)c1ccco1	0	-13	7	2	32*	5
COC(=O)c1ccc(-c2cc(C(=O)O)c3cc4c(cc3n2)OCCO4)cc1	2	5	77	-3	21	+
COc1ccc(-c2cccc(-c3cc(=O)oc4ccc(C(C)(C)C)cc34)c2)cc1	nt	nt	nt	nt	6	3
O=C(/C=C/c1cccc(O)c1)c1ccc(N2CCOCC2)cc1	4	8	48	0	43*	-2
Cc1cc(-c2ccccc2)c2ccc(NC(=O)C(C)(C)C)nc2n1	1	6	6	0	46*	14
COc1ccc(S(=O)(=O)N2CCN(C(=O)C3CC3)CC2)cc1Br	nt	5	3	-1	1	0
COc1c(Br)cc(Br)cc1/C=N/NC(=O)c1cccnc1	1	nt	4	6	24	-1
COC(=O)[C@H]1C[C@H](O)CN1S(=O)(=O)c1ccc(Br)cc1F	nt	nt	nt	nt	0	5
O=C(COc1ccccc1)Nc1nnc(S(=O)(=O)N2CCCCCC2)s1	1	5	6	0	12	6
Cc1ccc(N(C)S(=O)(=O)c2c(C)noc2/C=C/N(C)C)cc1	-2	-16	-10	4	34*	4
Cc1ccc(C)c(OCc2cc(C(=O)NC3CCOC(C)(C)C3)no2)c1 (stereo unspecified)	2	-1	?	2	1	0
CCC(C)NC(=O)c1cc2cc3ccc(OC)cc3nc2s1 (stereo unspecified)	-8	-4	63	-3	27	110*
COc1ccc(N2C(=O)c3cccc4c(N(C)CCO)ccc(c34)C2=O)cc1	-11	nt	7	21*	-9	-13
Cc1ccc(C(=O)N/N=C/c2cccc(OC(=O)/C=C/c3ccco3)c2)cn1	0	-10	-6	4	-2	0
N#Cc1c(C(F)(F)F)cc(-c2cccs2)nc1SCC(=O)O	-1	-1	1	2	37*	2
Nc1ccc2c(C(F)(F)F)cc(=O)oc2c1	-402	2	-6	0	16	63*
CSc1cccc(NC(=O)CCCn2c(=O)c3cccn3c3cccnc32)c1	-5	-13	8	1	4	2
